Holding throughout (assay): NCI-60 one-dose screen, 48 h (100 = growth as untreated, 0 = no growth, -100 = all killed)
What all share (conditions): 10 µM unless noted

The subject of assay [1] is NCI-H23 lung.
Assay [2] has as its system NCI-H226 lung.
Assay [3] deals with NCI-H322M lung.
Assay [4] has as its system HOP-62 NSCLC.
Assay [5] has as its system NCI-H460 lung.
Assay [6] relates to HOP-92 NSCLC.
The subject of assay [7] is NCI-H522 lung.
The subject of assay [8] is A549/ATCC NSCLC.
In assay [9] the test system is 786-0 renal.
The subject of assay [10] is COLO 205 colon.
Assay [11] concerns DU-145 prostate.
Assay [12] deals with K-562 leukemia.
Assay [13] concerns MALME-3M melanoma.
The test system of assay [14] is MDA-MB-231 breast.
Assay [15] has as its system RXF 393 renal.
The test system of assay [16] is SF-268 CNS.
Assay [17] has as its system SF-295 CNS.
Assay [18] has as its system SF-539 CNS.
Assay [19] relates to UACC-257 melanoma.
Assay [20] deals with M14 melanoma.

This is part of a sample that, as a whole, favours compounds with a hit. Of some 83,000 tested, about 20% had one in any assay.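 Assay: single dose, 48 h. Readout: percent growth (0 = no net growth; negative = cell death). Active: <10.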 Unmarked numbers belong to inactive results. Calls of active or inactive are those of the source.

In the case of `CC1(C)C2=C(C(=O)N1Cc1ccccc1)C(c1ccco1)N(C(=O)C1CCC1)CCN2` (stereo not given), the growth in assay [1] was 95.8%; in assay [2], 116%; in [3], 107%; in assay [4] it was 103%; in assay [5], 106%; in [6], 115%. Further, the growth in assay [7] was 93.8%; in [8] it was 75.8%; in [9], 99.5%; in assay [10], 112%; in [11], 110%; in assay [12], 110%. The growth was 105% in assay [13]; 95.5% in assay [14]; 136% in assay [15]; 96.5% in [16]; 108% in assay [17]; 101% in assay [18]. The growth in assay [19] is 95.6%; in assay [20], 103%.
On to `Nc1ncc(-c2ccc3ncnc(N4CCc5cc(F)c(Cl)cc54)c3c2)cn1`, for which the growth in [1] was 58.8%; in assay [2], 33.6%; in assay [3], 25.1%; in assay [4], 28.7%; in [5], 38.8%; in assay [6], 11.5%. Besides, the growth is 44.1% in assay [7]; 28.5% in assay [8]; 26% in assay [9]; 51.5% in assay [10]; 33.4% in [11]; 61.4% in assay [12]. Moreover, the growth was 53.6% in assay [13]; 30% in assay [14]; 1.88% (active) in [15]; 39.8% in [16]; 56.2% in [17]; 48.5% in assay [18]. Besides, the growth in assay [19] is 67.6%; in [20], 61.1%.
Consider `CC(=O)Cc1nsc(NC(=O)c2cc(-c3cc(Cl)ccc3Cl)oc2C)n1`, for which the growth in assay [1] was 99.5%; in [2] it was 94.5%; in assay [3] it was 104%; in assay [4], 102%; in assay [5], 103%; in assay [6], 112%. Besides, the growth was 90.2% in assay [7]; 98.8% in assay [8]; 97% in [9]; 115% in assay [10]; 110% in assay [11]; 102% in assay [12]. Besides, the growth in [13] was 113%; in assay [14] it was 101%; in [15], 103%; in assay [16] it was 98.8%; in [17], 99.6%; in assay [18], 102%. In addition, the growth in [19] was 93.8%; in assay [20] it was 102%.
As to `CCCCCCCCOC(=O)c1c(C)[nH]c(/C=C2\N=C(c3ccc[nH]3)C=C2OC)c1C`, the growth in assay [1] was 3.19% (active); in assay [2], 9.15% (active); in assay [3] it was 26%; in assay [4], 12.7%; in [5] it was 10.2%; in [6] it was -12.5% (active). Further, the growth in [7] is 4.04% (active); in assay [8], -10.9% (active); in [9] it was -40.1% (active); in assay [10] it was -33.7% (active); in [11], 23.3%; in assay [12], 10.8%. Further, the growth in assay [13] is -42.9% (active); in assay [14], -5.15% (active); in assay [15], -19.9% (active); in [16], 24%; in [17], -34.7% (active); in assay [18] it was 3.4% (active). The growth in assay [19] was -15.2% (active); in assay [20] it was -56.1% (active).
Turning to `COc1ccc(S(=O)(=O)NC2c3ccccc3CC2O)cc1OC` (stereo not given), the growth in assay [1] is 103%; in assay [2], 102%; in [3], 109%; in [4] it was 102%; in assay [5] it was 109%; in assay [6], 109%. In addition, the growth was 99% in [7]; 102% in [8]; 104% in [9]; 119% in assay [10]; 111% in assay [11]; 102% in assay [12]. Moreover, the growth in assay [13] is 110%; in assay [14], 112%; in assay [15], 117%; in assay [16], 93.6%; in [17], 98.3%; in assay [18] it was 101%. The growth was 111% in [19] and 99.1% in assay [20].
As to `COC(=O)c1sc(-c2ccc(C)cc2)cc1O`, the growth is 99.1% in assay [1]; 109% in [2]; 94.2% in assay [3]; 109% in [4]; 101% in assay [5]; 105% in assay [6]. Also, the growth in [7] is 105%; in assay [8] it was 103%; in [9] it was 96.7%; in assay [10] it was 107%; in assay [11] it was 101%; in [12] it was 84.3%. For the same molecule, the growth in [13] is 97.9%; in assay [14], 99.6%; in assay [15] it was 109%; in assay [16], 96.2%; in assay [17], 112%; in assay [18] it was 114%. Moreover, the growth in [19] was 115%; in assay [20], 101%.
Regarding `COC(=O)[C@H](C)NC(=O)[C@@H]1CCCN1C(=O)CNC(=O)[C@H](C)N`, the growth was 105% in [1]; 101% in assay [2]; 96.5% in assay [3]; 114% in [4]; 106% in assay [5]; 89% in assay [6]. For the same molecule, the growth in [7] was 96.2%; in assay [8], 106%; in assay [9], 98%; in assay [10], 104%; in assay [11] it was 105%; in [12], 101%. The growth in assay [13] is 86.7%; in assay [14], 106%; in assay [15], 108%; in [16], 97%; in [17], 100%; in assay [18], 106%. Further, the growth in assay [19] and in assay [20] was 103% each time.
For the molecule `COC(=O)c1c(C)nc(C)c2c1C(=O)C(Br)=C(NCCCCO)C2=O`, the growth was 51.1% in assay [1]; 96.7% in assay [2]; 75.5% in [3]; 114% in assay [4]; 40% in assay [5]; 140% in assay [6]. Further, the growth in assay [7] is 71.1%; in assay [8], 75.1%; in assay [9], 89.2%; in assay [10] it was 17%; in assay [11], 79.6%; in assay [12], 71%. Besides, the growth is -2.98% (active) in [13]; 75.1% in assay [14]; 77.7% in [15]; 76.3% in assay [16]; 72.1% in assay [17]; 89.5% in [18]. In addition, the growth in assay [19] is 45.6%; in [20], 46.9%.

These data come from PubChem BioAssay (NCI).
